Bioassay records as filed in PubChem.
Shown are actives, neighbours in structure and some others; about 21% of the full set was active somewhere.
AMA1 RON2 block: AMA1-RON2 (P. falciparum) interaction inhibition; Potency, µM (top dose mostly 58.2 µM), actives largely listed as inhibitors; AID 720542; 0.2% of 360,000 active; AlphaScreen AMA1-biotinylated RON2 peptide binding; also: nearly all actives have a fitted effect of over 45% in size
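AMA1 (3D7) with his tag at 25 nM final met compounds first, then biotinylated RON2 peptide at 25 nM; detection used donor plus acceptor beads, 10 µg/mL apiece, read by AlphaScreen after 30 min at room temperature.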
Cycloheximide cs: affects cycloheximide protein synthesis inhibition readout, counter-screen; cell reporter, cycloheximide protein synthesis inhibition counterscreen; max response, %; 12% of 300,000 active; AID 2314; in the data active = max response mostly above about 13%, no sharp cut-off; inactive = mostly below about 14%; also: read at 38.3 µM for the half of the compounds with a filed dose
Pf growth 48h: P. falciparum growth inhibition at 48 hours (one generation). P. falciparum luciferase growth in erythrocytes, 48 h. Potency, µM (series often up to 28.7 µM), most hits filed as inhibitors. 5.9% of 310,000 active
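Luciferase-expressing parasites in RBCs, 2% Hct / 0.1% parasitemia final; RPMI 1640 + 0.5% Albumax; 37 C, 5% CO2, one generation; luminescence read-out, lower signal = inhibition.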
Shiga toxin inh: blocks Shiga toxin action in Vero cells; 9.2% of 290,000 active; inhibition, % at 38.7 µM; AID 2315; Vero cells, Shiga toxin protein synthesis inhibition reporter; in the data active = inhibition mostly above about 28%, no sharp cut-off; inactive = mostly below about 43%
Pf growth 96h: P. falciparum growth inhibition at 96 hour, primary screen for plastid delayed-death inhibitors; P. falciparum luciferase reporter growth, 96 h; Potency, µM (highest dose often 28.7 µM), hits mostly inhibitors; 6.9% of 320,000 active
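Luminescence readout: decreased luciferase signal marks inhibited growth of reporter-expressing P. falciparum in infected red cells (2% hematocrit, 0.05% parasitemia final), exposed to compound two generations (96 h, 37 C, 5% CO2).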
HCV inhibitor: blocks hepatitis C virus; 3.4% of 340,000 active; AID 651820; Potency, µM (series often up to 41.8 µM), usual class: inhibitors; Huh7.5.1 HCVcc-Cre infection, luciferase reporter, 44 h
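Cells (1,000/well) were plated 4 h before compound, then infected with HCVcc-Cre virus (~0.5 moi). After 44 h further culture, infection was read as luciferase luminescence following a 15 min substrate incubation at room temperature.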
Of the large screens only hits and unclear results are named; the others gave an inactive call; ! = not confirmed by another sample. Unless noted, calls follow the shape of the dose curve; as a rule, active = well fitted curve in the direction sought with a large enough effect; inconclusive = small, poorly fitted or top-dose-only effect, or another doubt; inactive = no such curve, though single readings can be large; an effect the other way counts as inactive or inconclusive.

O=C(C1CC(=O)N(c2ccc3c(c2)OCCO3)C1)N1CCCC(C(F)(F)F)C1 (centres undefined)	none (no result: Cycloheximide cs, Shiga toxin inh)
Cc1ccc(/C=C/C(=O)Nc2ccc(N(C)C)cc2)o1	AMA1 RON2 block inconclusive, Cycloheximide cs 38, Shiga toxin inh 85
CC(=O)Nc1ccc2c(c1Br)Cc1ccccc1-2	HCV inhibitor inconclusive (no result: Cycloheximide cs, Pf growth 48h, Shiga toxin inh, Pf growth 96h)
O=C(COC(=O)COc1ccc2ccccc2c1)NCC(F)(F)F	none
N#Cc1c(-c2ccccc2)nc(SCC(=O)N(c2ccccc2)c2ccccc2)[nH]c1=O	Pf growth 96h 13.1µM
CCCNC(=O)C/C(C)=N/NC(=O)C(=O)Nc1ccccn1	Cycloheximide cs 26, Pf growth 96h inconclusive
CC(=O)C1=C(C)Nc2ncnn2C1c1ccccc1OCc1ccccc1 (centres undefined)	Pf growth 48h 8.28µM, HCV inhibitor inconclusive
CC[C@H](C)[C@H](NC(=O)[C@H](CCC(=O)O)NC(=O)[C@@H](N)CO)C(=O)N[C@@H](CCC(N)=O)C(=O)N[C@@H](CC(C)C)C(=O)N[C@@H](CCSC)C(=O)N[C@@H](Cc1cnc[nH]1)C(=O)N[C@@H](CC(N)=O)C(=O)N[C@@H](CC(C)C)C(=O)NCC(=O)N[C@@H](CCCCN)C(=O)N[C@@H](Cc1cnc[nH]1)C(=O)N[C@@H](CC(C)C)C(=O)N[C@@H](C)C(=O)N[C@@H](CO)C(=O)N[C@H](C(=O)N[C@@H](CCC(=O)O)C(=O)N[C@@H](CCCNC(=N)N)C(=O)N[C@@H](CCSC)C(=O)N[C@@H](CCC(N)=O)C(=O)N[C@@H](Cc1c[nH]c2ccccc12)C(=O)N[C@@H](CC(C)C)C(=O)N[C@@H](CCCNC(=N)N)C(=O)N[C@@H](CCCCN)C(=O)N[C@@H](CCCCN)C(=O)N[C@@H](CC(C)C)C(=O)N[C@@H](CCC(N)=O)C(=O)N[C@@H](CC(=O)O)C(=O)N[C@H](C(=O)N[C@@H](Cc1cnc[nH]1)C(=O)N[C@@H](CC(N)=O)C(=O)N[C@@H](Cc1ccccc1)C(=O)O)C(C)C)C(C)C	none (no result: AMA1 RON2 block, Pf growth 48h, Pf growth 96h, HCV inhibitor)
CC1=C(c2ccc(NN=C(C#N)C#N)cc2)NNC(=O)C1	none (no result: AMA1 RON2 block, Cycloheximide cs, Shiga toxin inh, HCV inhibitor)
Cc1[nH]c2ccccc2c1/C=N/Nc1nc(Nc2ccc(F)cc2)nc(N2CCOCC2)n1	Pf growth 48h 4.1µM, Pf growth 96h 2.6µM, HCV inhibitor 8.9µM!
OC(c1ccccc1)c1ncc(-c2cccc(F)c2)[nH]1 (centres undefined)	none (no result: Cycloheximide cs, Pf growth 48h, Shiga toxin inh, Pf growth 96h, HCV inhibitor)
CC(C)(C)OC(=O)N1CCC(c2cc(-c3cccs3)n[nH]2)CC1	Cycloheximide cs 26, Pf growth 96h inconclusive
Cc1ccc2nc(-c3ccccn3)[nH]c2c1	Cycloheximide cs 18, Pf growth 96h inconclusive
CCOC(=O)C1CCCN(CCC(=O)Nc2cc(C)ccc2C)C1 (centres undefined)	Pf growth 96h 6.6µM
CCSc1nc(N)nc(-c2cccs2)c1C#N	Cycloheximide cs 31, Shiga toxin inh 68, HCV inhibitor inconclusive
COc1cc(N=C2C(=O)N3c4c(cccc42)C(C)=CC3(C)C)cc(OC)c1	Pf growth 48h inconclusive, Pf growth 96h inconclusive
O=C(Nc1cccc(S(=O)(=O)c2cccc(NC(=O)c3ccco3)c2)c1)c1ccco1	Cycloheximide cs 19.7, Pf growth 48h 13.1µM, Shiga toxin inh 28.1, Pf growth 96h 11.7µM, HCV inhibitor 11.2µM
CCCCCCCC(=O)N/N=C/c1cccnc1	none (no result: Pf growth 48h)
O=C(Cn1cc[n+](CC(=O)c2ccc(Cl)cc2Cl)c1)c1ccc(Cl)cc1Cl	Pf growth 48h inconclusive, Pf growth 96h inconclusive, HCV inhibitor inconclusive
Cc1ccc(-c2cc3nc(-c4ccccc4)cc(N4CCOCC4)n3n2)cc1	Cycloheximide cs 23, Pf growth 48h inconclusive, HCV inhibitor inconclusive
Cc1ccc(S(=O)(=O)c2nc(-c3ccccc3)oc2NCCCN2CCOCC2)cc1	Pf growth 48h inconclusive
CC(=O)Nc1ccc(C(=O)N/N=C/c2cccnc2)cc1	Pf growth 96h 3.7µM
O=C(Nc1ccccc1)O/N=C/c1ccncc1	Cycloheximide cs 17, Pf growth 96h inconclusive
O=C(Cc1ccc([N+](=O)[O-])cc1)Nc1ccc(Cl)cc1	Pf growth 48h 10µM
CCc1nc2ccc(C(=O)NCCCN3CCCC3=O)cn2c1N(CC)C(C)=O	none (no result: Cycloheximide cs, Pf growth 48h, Shiga toxin inh, Pf growth 96h, HCV inhibitor)
COC(=O)C1=CN(c2ccc3c(c2)OCO3)C(N)=C(C#N)C1c1ccc(-c2ccccc2)cc1 (centres undefined)	none (no result: Cycloheximide cs, Pf growth 48h, Shiga toxin inh, Pf growth 96h, HCV inhibitor)
CC(CN1C(C)CCCC1C)OC(=O)c1cccc(Br)c1 (centres undefined)	none
FC(F)(F)c1nc2nccnc2[nH]1	none (no result: Cycloheximide cs, Pf growth 48h, Shiga toxin inh, Pf growth 96h, HCV inhibitor)
NC(=O)C(=O)NCCCN1CCOCC1	Pf growth 96h inconclusive
O=C(Nc1ccc(Oc2ccccc2)cc1)C1CC1	Shiga toxin inh 71, HCV inhibitor inconclusive
COc1cc(-c2cc(-c3ccccc3)nc(SCC(=O)Nc3nccs3)c2C#N)cc(OC)c1OC	Pf growth 48h 1.17µM, Pf growth 96h inconclusive
COc1ccc(NC(=O)CN2CCN(S(=O)(=O)N3CCCCCC3)CC2)cc1	none
Cc1cc(N2CCN(C3CCCC3)CC2)n2c(nc3ccccc32)c1C#N	Pf growth 48h 0.294µM, Pf growth 96h 0.233µM
